A selection: hits, their analogues and other compounds. The true share with any hit is near 1.7%.
PTHR1 agonist: qHTS for PTHR1 Agonists: Primary Screen. 0.075% of 410,000 active. Potency, µM (doses to about 115 µM), for inactives: top-dose activation, hits mostly activators. AID 743266, 2014. HEK293 GP2 PTHR1 cells, GloSensor cAMP luminescence, 1 h. Parathyroid hormone/parathyroid hormone-related peptide receptor (Homo sapiens), Q03431; also: nearly all actives have a fitted effect of over 55% in size
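HEK-293-derived GP2 cells expressing PTHR1 and a GloSensor cAMP reporter, 3,000/well, plated overnight, given luciferin plus IBMX (each 0.5 mM as added) for 1 h at 37 °C, then compound for 1 h at 37 °C. Luminescence was read after 15 min at room temperature.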
GLP1R ag: qHTS of GLP-1 Receptor Agonists | AID 624172, 2012 | Glucagon-like peptide 1 receptor (Homo sapiens), P43220 | Potency, µM (top dose mostly 45.6 µM), inactives show at the highest dose activation, actives largely listed as activators | 0.007% of 380,000 active | HEK293 GLP-1R CRE-luciferase, luminescence, 4-6 h; cells express a hypersensitive GLP-1R form; also: % of control where 0% means no effect
Target sequence (P43220 whole entry, looked up): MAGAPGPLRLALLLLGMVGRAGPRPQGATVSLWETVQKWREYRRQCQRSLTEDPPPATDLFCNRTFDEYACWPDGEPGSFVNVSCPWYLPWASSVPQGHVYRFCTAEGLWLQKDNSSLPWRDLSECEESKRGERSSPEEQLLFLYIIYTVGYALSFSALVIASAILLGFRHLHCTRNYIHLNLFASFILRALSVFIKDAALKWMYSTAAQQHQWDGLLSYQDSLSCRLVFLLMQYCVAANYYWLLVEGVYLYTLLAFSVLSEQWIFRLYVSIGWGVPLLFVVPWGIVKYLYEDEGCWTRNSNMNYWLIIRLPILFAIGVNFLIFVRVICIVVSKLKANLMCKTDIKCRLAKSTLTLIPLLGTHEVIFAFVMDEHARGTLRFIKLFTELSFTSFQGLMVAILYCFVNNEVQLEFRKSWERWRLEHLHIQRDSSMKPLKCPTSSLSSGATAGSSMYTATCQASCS
HEK293 tox: qHTS of GLP-1 Receptor Inverse Agonists: Cytotox Screen; AID 624418, 2012; 0.13% of 410,000 active; Potency, µM (highest dose often 38.3 µM), for the others: at the highest dose activity change, negative = inhibition, hits mostly inhibitors; HEK293 cAMP-luciferase reporter cells, luminescence, 24 h;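 also: loss of luciferase light is scored as toxicity; % is scaled to controls: 0 for no effect and ±100 for the full control effect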
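Compound-treated cells are incubated 24 hr at 37 deg C under 5% CO2 after a 12 hour attachment period, then luciferase detection reagent is added and luminescence is measured following 12 min at room temperature; lowered signal indicates toxicity.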
GLP1R inv ag: qHTS of GLP-1 Receptor Inverse Agonists (Inhibition Mode) | Glucagon-like peptide 1 receptor (Homo sapiens), P43220 | HEK293 GLP-1R CRE-luciferase, luminescence, 24 h; GLP-1R form is constitutively active | Potency, µM (titrated, usually from 38.3 µM), without a hit: at the highest dose activity change, negative = inhibition, actives largely listed as inhibitors | 1.6% of 410,000 active | AID 624417, 2012; also: % is scaled to controls: 0 for no effect and ±100 for the full control effect; nearly all actives have a fitted effect of over 55% in size
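Assay principle: reduced luminescence from a cAMP-responsive reporter in HEK293 cells co-expressing a constitutively active GLP-1R. Conditions: 24 hr compound incubation, 37 deg C, 5% CO2.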
Active calls of the source: *; i = inactive; ? = inconclusive; . = no result given; [ ] = remark or other dose. Calls follow the shape of the dose curve; as a rule, active = well fitted curve in the direction sought with a large enough effect; inconclusive = small, poorly fitted or top-dose-only effect, or another doubt; inactive = no such curve, though single readings can be large; an effect the other way counts as inactive or inconclusive. Potency is read from the fitted curve at half-maximal effect.

SMILES	PTHR1 agonist	GLP1R ag	HEK293 tox	GLP1R inv ag
Cc1cccc2cc(CN(CCCO)C(=O)Nc3cccc(Cl)c3)c(=O)[nH]c12	-23.7%[57.5 µM]	6.5%	-11.9%	11.2µM*
O=C(NCCCCc1ccccc1)c1ccccc1	i	1.3%	-7.1%[7.66 µM]	-11.0%[7.66 µM]
S=C(NNc1cccc(Cl)c1)NC1CCCCC1	-3.5%	9.5%	?	10µM*
O=C(Nc1ccccc1Cl)C1CCCN(c2ncnc3c2nc2n3CCCCC2)C1 (configuration not stated)	-26.0%	10.6%	-13.7%	3.16µM*
CC1C(=O)CC(c2ccc([N+](=O)[O-])cc2)NC1c1ccc([N+](=O)[O-])cc1 (configuration not stated)	i	0.9%	-5.2%	8.91µM*
Cc1ccc(C)c(NC(=O)CN(C)S(=O)(=O)c2cccc3nsnc23)c1	2.6%	.	1.6%	5.2%
O=C(Nc1cccc(Cl)c1)C1CCCN(c2ncnc3c2nc2n3CCCCC2)C1 (configuration not stated)	-90.0%	.	?	46.0%
Cc1nc(-c2cccc(F)c2)sc1CCNC(=O)c1c(F)cccc1Cl	-41.2%	.	7.1%	5.1%
O=C(c1cc(-c2ccco2)on1)N1CCOCC1	i	1.3%	6.8%	4.3%
Cc1ccc(NC(=O)CN2C(=O)CSc3ccc(S(=O)(=O)N4CCCCC4)cc32)cc1	-15.1%	-0.5%	7.9%	5.01µM*
Cc1ccc(-n2c3nc(=O)[nH]c(=O)c-3cc3cc([N+](=O)[O-])ccc32)cc1C	-36.3%	7.9%	?	10µM*
Cc1onc(-c2c(F)cccc2Cl)c1C(=O)Nc1ccc(OC(C)C)cc1	-46.1%	.	-1.2%	?
COc1ccc(NC(=O)C2CCC(CNS(=O)(=O)c3cccc4nsnc34)CC2)cc1OC (configuration not stated)	-53.7%	.	0.0%	7.3%
CCC(=O)N1c2ccccc2CC1C(=O)NCCCN1CCN(c2cc(C)ccc2C)CC1 (configuration not stated)	-4.6%	.	0.2%	-11.4%
COc1ccc(S[C@@H](CCN2CC[C@H](C)CCC2=O)c2ccccc2)cc1	-91.9%	3.6%	0.5%	10µM*
C#CCC(Cc1cnc2nc(N)nc(N)c2n1)c1ccc(C(=O)N[C@@H](CCC(=O)O)C(=O)O)cc1 (some centres not stated)	.	5.9%	.	.
O=C(N/N=C/c1cccc2ccccc12)c1n[nH]c2c1CCCC2	-5.6%	11.7%	-25.4%	1.12µM*
CCc1ccccc1N(CC)C(=O)C1CCN(c2ncnc3c2nc2n3CCCCC2)CC1	-51.4%	-1.7%	-26.7%	8.91µM*
Cc1ccc(S(=O)(=O)N(CC(=O)NCCSCc2ccco2)c2cc(C)ccc2C)cc1	-30.1%	0.0%	1.6%	11.2µM*
CC(O)CNCCCCOc1ccc(OCc2ccccc2)cc1 (configuration not stated)	-3.9%	-1.1%	-9.4%	14.1µM*
FC(F)Oc1ccc(NC(=S)NC2CCSc3ccccc32)cc1 (configuration not stated)	-24.3%	-12.3%	?	?
Cc1ccccc1CC1CCN(CCCNC(=O)Nc2ccccc2)CC1	-5.9%	-3.2%	-2.3%	10µM*
Cn1c(=O)c2c(SCC(=O)N3CCOCC3)nc(-c3ccccc3F)nc2n(C)c1=O	i	-3.9%	6.4%	2.1%
Cc1ccc(C(=O)CSc2nnc(CNc3ccc(C)cc3C)n2Cc2ccco2)cc1	i	-0.2%	-16.8%	10µM*
CC(C)CCn1cnc2c(oc3nc4c(cc32)CCCC4)c1=O	-29.6%	-7.2%	-8.4%	8.91µM*
SMILES	PTHR1 agonist	GLP1R ag	HEK293 tox	GLP1R inv ag
COc1ccc(C2C=C(c3ccc(Cl)cc3)Nc3nc(-c4ccc(Cl)cc4)nn32)cc1 (configuration not stated)	i	.	72.9%	?
COc1ccc(CNC(=O)c2ccc3nc(CCc4ccccc4)oc3c2)c(OC)c1	i	.	1.1%	-14.8%
CC1CCN(C(=O)c2cnn(-c3cccc(Cl)c3)c2C2CCN(C(=O)OC(C)(C)C)CC2)CC1	i	.	2.0%	1.3%
CCCCNC(=O)c1c(CSc2ccccc2)noc1C(=O)NCc1ccccc1	-21.4%	-1.6%	-32.9%	10µM*
Cc1cc(C(=O)Cn2cnc3cc(F)ccc3c2=O)c(C)n1C1CC1	-19.7%	7.6%	-0.8%	7.8%
CCOc1ccc(CCNC(=O)Cn2c(=O)c3cccn3c3ccc(F)cc32)cc1OCC	i	.	-1.7%	30.2%

Source: PubChem
